Among the data in PubChem BioAssay are growth inhibition, inhibition and outcome values, retold here.

Test [1] is described as follows: antimalarial activity against Dd2 strain (AID 2302;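 active = growth inhibition above 50% at the single 2 µM test dose, taken to imply half-maximal potency below 2 µM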;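 also: 0% = DMSO untreated growth and 100% = chloroquine plus artemisinin killed control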). The following applies: P. falciparum Dd2 in RBCs, LDH growth readout, 72 h; at 2 µM; active compounds read high.
The nature of test [2]: human hepatoma cell viability loss – ATP luminescence, cytotoxicity control for P. falciparum antimalarial project, primary screen (AID 2303;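 active = inhibition above 50%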;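 also: 0% = DMSO wells and 100% = digitonin-killed cells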). The following applies: HepG2 viability, 24-48 h, at 10 µM, active compounds read high.
Test [3] concerns the target L-lactate dehydrogenase (Plasmodium falciparum (isolate CDC / Honduras)) (UniProt Q27743). Kind of test: PfLDH activity inhibition – cell lysate, 3D7 strain, counter-screen for P. falciparum growth inhibition project (AID 2304).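 Also: 0% = vehicle and 100% = reference inhibitor.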 As to conditions: P. falciparum 3D7 crude extract, LDH APAD/NBT absorbance; at 2 µM; active compounds read high.
Test [4] in a line: inhibition of 3D7 malaria parasite growth – strain 3D7 (AID 2306).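 Also: 0% = DMSO wells and 100% = chloroquine plus artemisinin control wells.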 The following applies: P. falciparum 3D7 erythrocytic growth, LDH absorbance, 72 h; at 2 µM; active compounds read high.
The target of test [5] is Calcium-dependent protein kinase 1 (Plasmodium falciparum (isolate 3D7)) (UniProt P62344). In words: PfCDPK1 kinase inhibitors, biochemical, TCAMS library (AID 1159585; cut-off not given, nearly all actives have IC50 up to about 0.98 µM;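 also: inhibitors leave more ATP so luminescence rises with inhibition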). As to conditions: recombinant PfCDPK1, Kinase-Glo ATP depletion luminescence. (Kinase-Glo reads ATP consumption through a luciferase reaction.)
The target in test [6] is Plasmodium falciparum protein kinase 6 (PK6, PF3D7_1337100) (UniProt Q8IDW1). Kind of test: PfPK6 kinase inhibitors, biochemical, TCAMS library (AID 1159586). The following applies: recombinant PfPK6, Kinase-Glo ATP depletion luminescence.
In test [7] the target is Protein kinase 7 (PK7), Plasmodium falciparum 3D7 (PF3D7_0213400) (UniProt Q7YTF7). In words: inhibition of Plasmodium PK7 catalytic activity – biochemical, TCAMS antimalarial set, Kinase-Glo luminescence (AID 1159587). The following applies: recombinant PfPK7, Kinase-Glo ATP depletion luminescence.
In test [8] the target is Calcium-dependent protein kinase 4 (Plasmodium falciparum (isolate 3D7)) (UniProt Q8IBS5). In words: PfCDPK4 kinase inhibitors, biochemical, TCAMS library (AID 1159588; cut-off not given, nearly all actives have IC50 up to about 0.91 µM). As to conditions: recombinant PfCDPK4, Kinase-Glo ATP depletion luminescence.

Each structure is given as a SMILES string. Unmarked numbers belong to inactive results. For some of these results: Results with a measured potency or affinity are listed apart. Calls of active or inactive are those of the source. Unless noted, no rule for the calls is given here.

Sequence of Calcium-dependent protein kinase 1 (Plasmodium falciparum (isolate 3D7)) (P62344 whole entry, looked up): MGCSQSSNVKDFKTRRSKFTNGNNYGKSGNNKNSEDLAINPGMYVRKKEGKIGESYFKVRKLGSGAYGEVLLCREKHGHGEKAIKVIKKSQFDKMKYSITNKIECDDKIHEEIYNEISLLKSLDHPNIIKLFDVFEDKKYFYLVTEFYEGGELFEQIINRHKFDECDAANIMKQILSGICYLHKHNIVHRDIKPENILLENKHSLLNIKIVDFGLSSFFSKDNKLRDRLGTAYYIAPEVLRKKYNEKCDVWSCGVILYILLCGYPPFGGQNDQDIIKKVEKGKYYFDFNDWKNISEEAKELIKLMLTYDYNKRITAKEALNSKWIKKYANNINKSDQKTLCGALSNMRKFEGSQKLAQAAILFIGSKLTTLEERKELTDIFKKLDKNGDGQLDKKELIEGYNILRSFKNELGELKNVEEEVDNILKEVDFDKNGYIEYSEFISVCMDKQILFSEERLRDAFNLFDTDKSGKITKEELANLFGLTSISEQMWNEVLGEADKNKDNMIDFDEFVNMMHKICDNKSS
Sequence of Calcium-dependent protein kinase 4 (Plasmodium falciparum (isolate 3D7)) (Q8IBS5 whole entry, looked up): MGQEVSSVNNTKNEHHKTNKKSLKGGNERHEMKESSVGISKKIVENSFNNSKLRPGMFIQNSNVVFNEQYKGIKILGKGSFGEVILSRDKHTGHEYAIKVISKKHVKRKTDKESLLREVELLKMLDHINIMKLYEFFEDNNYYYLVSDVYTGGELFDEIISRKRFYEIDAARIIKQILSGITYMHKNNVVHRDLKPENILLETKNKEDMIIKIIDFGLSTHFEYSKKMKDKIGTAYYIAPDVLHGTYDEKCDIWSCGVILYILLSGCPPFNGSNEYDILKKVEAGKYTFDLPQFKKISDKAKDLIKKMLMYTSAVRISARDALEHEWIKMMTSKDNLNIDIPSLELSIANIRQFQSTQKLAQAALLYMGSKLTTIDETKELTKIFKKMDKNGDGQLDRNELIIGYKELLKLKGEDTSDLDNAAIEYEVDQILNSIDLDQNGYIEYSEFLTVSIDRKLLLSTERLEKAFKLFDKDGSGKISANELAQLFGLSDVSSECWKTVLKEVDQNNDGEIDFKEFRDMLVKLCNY
Sequence of Plasmodium falciparum protein kinase 6 (PK6, PF3D7_1337100) (Q8IDW1 1-305): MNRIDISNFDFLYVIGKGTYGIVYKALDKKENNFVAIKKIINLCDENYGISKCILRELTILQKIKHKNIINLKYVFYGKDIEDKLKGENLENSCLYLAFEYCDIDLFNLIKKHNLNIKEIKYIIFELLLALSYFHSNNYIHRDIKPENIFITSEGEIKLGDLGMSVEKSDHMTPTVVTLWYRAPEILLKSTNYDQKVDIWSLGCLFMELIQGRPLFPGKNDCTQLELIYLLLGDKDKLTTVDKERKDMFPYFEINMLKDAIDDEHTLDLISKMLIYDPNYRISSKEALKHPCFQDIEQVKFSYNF
Sequence of L-lactate dehydrogenase (Plasmodium falciparum (isolate CDC / Honduras)) (Q27743 whole entry, looked up): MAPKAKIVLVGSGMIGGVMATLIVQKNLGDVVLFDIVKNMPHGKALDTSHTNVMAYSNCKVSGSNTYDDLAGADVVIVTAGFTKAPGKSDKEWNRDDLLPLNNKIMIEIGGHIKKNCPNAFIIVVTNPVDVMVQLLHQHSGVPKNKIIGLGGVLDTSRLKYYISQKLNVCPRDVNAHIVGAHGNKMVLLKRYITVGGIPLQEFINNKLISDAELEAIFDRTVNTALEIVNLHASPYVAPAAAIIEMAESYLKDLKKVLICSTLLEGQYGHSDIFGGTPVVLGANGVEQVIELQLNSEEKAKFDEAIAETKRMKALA
Sequence of Protein kinase 7 (PK7), Plasmodium falciparum 3D7 (PF3D7_0213400) (Q7YTF7 1-343): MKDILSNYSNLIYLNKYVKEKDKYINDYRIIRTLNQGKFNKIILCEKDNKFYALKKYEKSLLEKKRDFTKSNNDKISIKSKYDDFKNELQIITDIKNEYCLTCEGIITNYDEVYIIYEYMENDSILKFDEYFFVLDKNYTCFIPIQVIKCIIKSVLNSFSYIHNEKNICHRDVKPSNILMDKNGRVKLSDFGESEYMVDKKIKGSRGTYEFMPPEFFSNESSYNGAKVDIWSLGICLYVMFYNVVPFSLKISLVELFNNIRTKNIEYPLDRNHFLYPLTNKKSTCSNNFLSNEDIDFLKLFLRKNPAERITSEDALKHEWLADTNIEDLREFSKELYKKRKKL

What is called inhibition is the drop in the measured response relative to a control, in per cent. As for `CCOc1cc(Cc2cnc(N)nc2N)cc(OCC)c1OCCCCC(=O)OC`, the growth inhibition in test [1] was 0%; in test [4] it was 95% (active). For the same compound, the inhibition in test [2] was -12%; in test [3], 0%. Moreover, the outcome in test [5], in test [6], in test [7] and in test [8] was inactive.

Take `CN(CCN1CCCC1)c1nc2ccc(-n3cnc4cc(-c5ccc(Cl)cc5)sc4c3=O)cc2[nH]1`: the figures for the growth inhibition in test [1] and in test [4] were 15% and 93% (active), respectively. The inhibition in test [2] is 76% (active); in test [3], 3%. Besides, the result in test [5], in test [6], in test [7] and in test [8] was inactive.

Take `O=C(Nc1ccc(Br)c(C(F)(F)F)c1)c1cccc([N+](=O)[O-])c1`: the growth inhibition in test [1] is 3%; in test [4], 94% (active). Besides, the inhibition in test [2] is 24%; in test [3], -7%. For the same compound, the result in test [5], in test [6], in test [7] and in test [8] was inactive.

In the case of `O=C(Nc1ccc([N+](=O)[O-])cc1)Nc1cc(C(F)(F)F)ccc1F`, the results for the growth inhibition in test [1] and in test [4] were 46% and 89% (active), respectively. Moreover, the inhibition is 8% in test [2] and -4% in test [3]. Besides, the result in test [5], in test [6], in test [7] and in test [8] was inactive.

On to `COC(=O)CCn1c(C2CCN(CC3CCC(NC(=O)/C=C/c4ccc(Cl)c(Cl)c4)CC3)CC2)nc2ccccc21` (stereo not given), for which the growth inhibition in test [1] is 10%; in test [4], 94% (active). The inhibition in test [2] is 14%; in test [3] it was -2%. The result in test [5], in test [6], in test [7] and in test [8] was inactive.

As to `CNCCNCc1cccc(-c2ccc(-c3nc4ccccc4[nH]3)s2)c1`, the growth inhibition in test [1] was 9%; in test [4] it was 99% (active). In addition, the inhibition in test [2] was 8%; in test [3], 0%. The result in test [5], in test [6], in test [7] and in test [8] was inactive.

Regarding `CNC(=O)c1cc(S(=O)(=O)N2CCN(c3ccccn3)CC2)cs1`, the growth inhibition in test [1] is 100% (active); in test [4], 99% (active). Further, the inhibition in test [2] was -2%; in test [3] it was -3%. In addition, the outcome in test [5], in test [6], in test [7] and in test [8] was inactive.

For the compound `O=C(Nc1ccc(Cl)cc1)Nc1cccc(-c2ccc(-c3nc4ccccc4[nH]3)cc2)c1`, the growth inhibition in test [1] is 6%; in test [4], 87% (active). For the same compound, the inhibition in test [2] is 19%; in test [3], -3%. Besides, the result in test [5], in test [6], in test [7] and in test [8] was inactive.

For the compound `CCOc1ccc(C(=O)Nc2cc(Br)c3c(c2)CNCC3)cc1Cl`, the results for the growth inhibition in test [1] and in test [4] were 8% and 92% (active), respectively. In addition, the figures for the inhibition in test [2] and in test [3] were 13% and 5%, respectively. Also, the result in test [5], in test [6], in test [7] and in test [8] was inactive.

For `O=C(N[C@H]1CCN(Cc2ccc(OC3CCN(Cc4ccccc4)CC3)c(Cl)c2)C1)c1ccc(Cl)c(Cl)c1`, the growth inhibition in test [1] is 11%; in test [4], 99% (active). The inhibition in test [2] was 59% (active); in test [3], 0%. Further, the outcome in test [5], in test [6], in test [7] and in test [8] was inactive.

In the case of `COC(=O)C1(NC(=O)c2ccc(-n3nc(C)c(-c4ccccc4)c3N)cc2)CCCC1`, the growth inhibition in test [1] is 81% (active); in test [4], 96% (active). Further, the results for the inhibition in test [2] and in test [3] were 9% and -5%, respectively. Also, the outcome in test [5], in test [6], in test [7] and in test [8] was inactive.

As for `N#Cc1ccc(-c2nc3c(N4CCCC4)cccc3n2CCNCc2ccccc2)cc1`, the growth inhibition was 99% (active) in test [1] and 100% (active) in test [4]. The inhibition in test [2] is 2%; in test [3], -3%. The outcome in test [5], in test [6], in test [7] and in test [8] was inactive.

For `OCC1CCN(Cc2ccc(-c3cccc(-c4nc5ccc(F)cc5[nH]4)c3)cc2)CC1`, the results for the growth inhibition in test [1] and in test [4] were 25% and 100% (active), respectively. Further, the inhibition in test [2] is 14%; in test [3] it was -3%. Further, the outcome in test [5], in test [6], in test [7] and in test [8] was inactive.

Turning to `CN1CCC(NCc2ccc(-c3ccc(S(=O)(=O)NCc4ccccc4)cc3)cc2)CC1`, the figures for the growth inhibition in test [1] and in test [4] were 51% (active) and 99% (active), respectively. The results for the inhibition in test [2] and in test [3] were 40% and 2%, respectively. Besides, the outcome in test [5], in test [6], in test [7] and in test [8] was inactive.

Take `COc1cc(NCCCNCc2cn(Cc3cc(Br)cc(Br)c3)c3ccccc23)nc2ccccc12`: the growth inhibition is 85% (active) in test [1] and 100% (active) in test [4]. In addition, the inhibition is 99% (active) in test [2] and 4% in test [3]. In addition, the outcome in test [5], in test [6], in test [7] and in test [8] was inactive.

For `N[C@@H](Cc1cc(I)c(Oc2ccc(O)c(Cl)c2)c(I)c1)C(=O)O`, the growth inhibition was -3% in test [1] and 96% (active) in test [4]. The inhibition in test [2] is -4%; in test [3], -2%. Besides, the result in test [5], in test [6], in test [7] and in test [8] was inactive.

For `Cc1cc(N[C@@H](CC(C)C)C(=O)NCc2cccc(F)c2)nc(NCCc2ccc(F)cc2)n1`, the growth inhibition in test [1] is 6%; in test [4] it was 90% (active). Further, the inhibition in test [2] is 0%; in test [3], -2%. Also, the result in test [5], in test [6], in test [7] and in test [8] was inactive.

Take `CN(C)Cc1cccc(-c2ccc(Nc3nccc(NCC(O)c4ccccc4)n3)cc2)c1` (stereo not given): the growth inhibition in test [1] is 77% (active); in test [4], 100% (active). Also, the inhibition in test [2] is 75% (active); in test [3], 1%. Also, the outcome in test [5], in test [6], in test [7] and in test [8] was inactive.

Regarding `CCc1ccc(-n2cc(C(=O)c3cc(Br)ccc3O)cc(C#N)c2=O)cc1`, the growth inhibition in test [1] is 30%; in test [4], 97% (active). Besides, the results for the inhibition in test [2] and in test [3] were 9% and -2%, respectively. Moreover, the result in test [5], in test [6], in test [7] and in test [8] was inactive.

Consider `COc1ccc2nccc([C@@H](O)CN3CCC(NCCOc4ccccc4C#N)CC3)c2c1`, for which the growth inhibition is 99% (active) in test [1] and 101% (active) in test [4]. For the same compound, the inhibition was 10% in test [2] and 2% in test [3]. For the same compound, the result in test [5], in test [6], in test [7] and in test [8] was inactive.
